Results reported in PubChem BioAssay AID504379 (National Center for Advancing Translational Sciences (NCATS), 2011).
Calls of active or inactive are those of the source. No rule for the calls is given here.

Each compound was assayed against Thyrotropin receptor (Homo sapiens) (UniProt P16473) (assay: Concentration-response assay for inverse agonists of the thyroid stimulating hormone receptor: ELISA activity detection). Conditions: HEK293-TSHR basal cAMP, ELISA chemiluminescence, 1 h.
Text: TSH is an alpha/beta heterodimeric glycoprotein hormone secreted from the anterior pituitary gland which belongs to the glycoprotein hormone family. The actions of TSH are mediated by a seven-transmembrane receptor, which upon TSH binding couples preferentially to the G-alpha (s) protein (Gs), resulting in activation of adenylate cyclase and increase in cyclic adenosine 3', 5' monophosphate (cAMP). The TSH receptor (THSR) is mainly expressed in thyroid follicular cells and regulates their growth and function. This cell based assay was conducted on a TSHR transfected HEK 293 cell line, measuring cAMP stimulation using antibody-based Homogeneous Time Resolved Fluorescence (HTRF). Our goal is to identify small molecules that will inhibit (antagonize) the thyroid-stimulating hormone receptor (TSHR), a member of the 7 transmembrane-spanning receptor (7TMR) family of cell surface receptors. TSHR-mediated hyperthyroidism is important in thyroid pathology. The development of small molecule antagonists of TSHR may lead to therapeutic approaches for TSHR-mediated hyperthyroidism caused by constitutively activating mutations or stimulating auto-antibodies associated with Graves' disease. Graves' disease is the leading cause of hyperthyroidism and is caused by autoantibodies that stimulate TSHR (TsAbs) causing thyroid growth and unregulated overproduction of thyroid hormones and existing treatments have liabilities (agranulocytosis). In addition, TSHRs are known to be expressed in multiple extrathyroidal tissues including bone, brain, kidney, testis, fat and cells of the immune system but the role of the TSHR in these tissues is not clear. Therefore, TSHR antagonists/inverse agonists could be used as probes of extrathyroidal TSHR function. Finally, TSHR inverse agonists, which are a subclass of antagonists that inhibit agonist-independent (or basal or constitutive) TSHR signaling, could be used to inhibit TSH-independent signaling in patients with recurrent or metastatic thyroid cancer who are receiving thyroid hormone to suppress TSH. A confirmatory assay of TSHR inverse agonists was conducted on a HEK 293 cell line stably expressing the TSHR, using an ELISA based cAMP competition assay using cAMP-Screen Direct System (Applied Biosystems, Foster City, CA) to measure cAMP stimulation.
Transiently transfected HEK-EM 293 cells or cells stably expressing TSHRs were seeded into 96-well plates at a density of 7 x10^4 cells per well in DMEM containing 10% FBS. Cells were cultured for 24 h before incubation for 20 min in HBSS/10 mM HEPES (pH 7.4). To determine basal cAMP production, cells were incubated for 1 h at 37 C in a humidified incubator in HBSS/HEPES containing 1mM IBMX (Sigma Chemical Co., St. Louis, MO) in the presence or absence of compound. The levels of cAMP in cells incubated in HBSS/HEPES without IBMX were subtracted in all experiments. After aspiration of the incubation medium, cells were lysed using lysis buffer of the cAMP-Screen Direct system (Applied Biosystems, Foster City, CA). The cAMP content of the cell lysate was determined using the method described in the manufacturer's protocol. The chemiluminescence signal was measured in a VICTOR3 V 1420 multilabel counter (PerkinElmer, Norwalk, CT). The potency (IC50) of the ligands were obtained from dose-response curves by data analysis with GraphPad Prism 4 for Windows.

Thyrotropin receptor (Homo sapiens), sequence (P16473 whole entry, looked up): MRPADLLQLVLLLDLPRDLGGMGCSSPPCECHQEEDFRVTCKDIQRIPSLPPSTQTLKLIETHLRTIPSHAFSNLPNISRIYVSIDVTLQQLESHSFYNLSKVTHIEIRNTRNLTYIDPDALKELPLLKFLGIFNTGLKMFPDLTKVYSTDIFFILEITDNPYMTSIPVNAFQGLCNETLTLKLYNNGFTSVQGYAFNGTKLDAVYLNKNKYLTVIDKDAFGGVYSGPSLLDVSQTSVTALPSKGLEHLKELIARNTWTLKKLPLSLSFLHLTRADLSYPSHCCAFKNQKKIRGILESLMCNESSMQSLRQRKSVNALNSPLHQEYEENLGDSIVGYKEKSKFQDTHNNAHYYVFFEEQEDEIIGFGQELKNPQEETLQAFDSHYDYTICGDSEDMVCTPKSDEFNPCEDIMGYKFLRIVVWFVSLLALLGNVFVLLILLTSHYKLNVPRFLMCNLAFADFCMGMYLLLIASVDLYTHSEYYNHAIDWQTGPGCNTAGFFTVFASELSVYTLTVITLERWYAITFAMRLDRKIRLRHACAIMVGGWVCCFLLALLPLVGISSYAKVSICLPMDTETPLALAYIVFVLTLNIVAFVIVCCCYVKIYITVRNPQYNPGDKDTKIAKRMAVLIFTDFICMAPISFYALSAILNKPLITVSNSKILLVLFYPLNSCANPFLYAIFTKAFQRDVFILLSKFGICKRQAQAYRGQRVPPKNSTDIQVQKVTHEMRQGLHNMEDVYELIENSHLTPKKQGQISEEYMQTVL

outcome, inactive:
COc1ccc(C2Nc3ccccc3C(=O)N2Cc2ccc(C)o2)cc1COc1c(C)cccc1C (stereo unspecified)
COc1ccc(C2Nc3ccccc3C(=O)N2Cc2ccccn2)cc1COc1c(C)cccc1C (stereo unspecified)
COc1ccc(C2Nc3ccccc3C(=O)N2Cc2ccccc2)cc1COc1c(C)cccc1C (stereo unspecified)
COc1ccc(C2Nc3ccccc3C(=O)N2Cc2ccco2)cc1COc1ccccc1C (stereo unspecified)
COc1ccc(C2Nc3cccc(O)c3C(=O)N2Cc2ccco2)cc1COc1c(C)cc(NC(C)=O)cc1C (stereo unspecified)
COc1ccc(C2Nc3ccccc3C(=O)N2Cc2ccco2)cc1CSc1c(C)cccc1C (stereo unspecified)
COc1ccc(C2Nc3ccccc3C(=O)N2Cc2cccs2)cc1COc1c(C)cccc1C (stereo unspecified)

IC50, active:
COc1ccc(C2Nc3ccccc3C(=O)N2Cc2ccco2)cc1COc1c(C)cc(NC(C)=O)cc1C (stereo unspecified) 6 µM
CCc1cccc(CC)c1OCc1cc(C2Nc3ccccc3C(=O)N2Cc2ccco2)ccc1OC (stereo unspecified) 11 µM
Cc1cccc(C)c1OCc1cccc(C2Nc3ccccc3C(=O)N2Cc2ccco2)c1 (stereo unspecified) 5 µM
COc1ccc(C2Nc3ccccc3C(=O)N2Cc2cccnc2)cc1COc1c(C)cccc1C (stereo unspecified) 7 µM
